High-throughput results as filed in PubChem.
Myeloid diff MLP: compounds promoting myeloid differentiation. ER-HoxA9 myeloid progenitors, lysozyme-GFP differentiation, flow cytometry. calls only at 10 µM. actives 1% (n = 360,000). AID 624256;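 active = normalized GFP-positive differentiation at or above the plate's own cutoff, the solvent-only control mean plus 3 SD; inconclusive = no clear call, values can overlap the other calls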;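 also: cells exposed to compound for four days before flow analysis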
ABCB6 inh MLPCN: human ABCB6 transporter inhibition. Q9NP58. K562-ABCB6 porphyrin accumulation, flow cytometry, 1 h; hits give low values. fluorescence ratio to DMSO, % at 10 µM. actives 0.19% (n = 360,000);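 active = fluorescence ratio to DMSO below 75%, the collection mean minus 3 SD; inconclusive = too few cells collected in the well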;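 also: signal is porphyrin accumulated inside mitochondria; lower ratio means ABCB6 inhibition with less porphyrin fluorescence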
Target sequence (Q9NP58 whole entry, looked up): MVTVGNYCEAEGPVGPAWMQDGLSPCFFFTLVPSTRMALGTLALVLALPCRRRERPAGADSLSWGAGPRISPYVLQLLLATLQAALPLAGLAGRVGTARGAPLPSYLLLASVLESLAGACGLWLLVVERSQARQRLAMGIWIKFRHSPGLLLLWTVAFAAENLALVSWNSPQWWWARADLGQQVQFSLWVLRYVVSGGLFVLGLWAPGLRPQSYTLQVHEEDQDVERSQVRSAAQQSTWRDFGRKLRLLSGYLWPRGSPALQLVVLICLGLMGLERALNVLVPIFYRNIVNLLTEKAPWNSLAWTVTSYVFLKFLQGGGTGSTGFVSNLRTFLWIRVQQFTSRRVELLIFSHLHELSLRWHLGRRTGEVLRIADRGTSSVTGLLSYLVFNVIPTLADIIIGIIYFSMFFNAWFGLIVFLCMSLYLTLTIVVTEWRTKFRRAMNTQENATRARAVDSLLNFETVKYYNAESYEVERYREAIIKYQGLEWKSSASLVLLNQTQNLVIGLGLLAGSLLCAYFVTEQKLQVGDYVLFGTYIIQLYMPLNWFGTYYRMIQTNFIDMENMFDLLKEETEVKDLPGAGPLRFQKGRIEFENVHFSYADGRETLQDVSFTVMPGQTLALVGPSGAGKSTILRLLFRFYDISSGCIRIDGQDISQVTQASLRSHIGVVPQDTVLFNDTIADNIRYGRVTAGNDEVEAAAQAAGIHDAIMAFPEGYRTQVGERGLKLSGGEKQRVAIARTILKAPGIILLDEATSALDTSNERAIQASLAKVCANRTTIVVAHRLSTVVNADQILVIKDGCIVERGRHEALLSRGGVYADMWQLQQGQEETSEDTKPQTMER
Exocytosis inh: lytic granule exocytosis inhibition; TALL-104 LAMP-1 surface exposure, flow cytometry; cells stimulated with thapsigargin and PMA; inhibition, % at 10 µM; actives 0.66% (n = 360,000); AID 651702;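 active = inhibition above about 55%, limit read from the data; inconclusive = no clear call, values can overlap the other calls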
Exocytosis CP01: lytic granule exocytosis inhibition | shares compounds with Exocytosis inh | TALL-104 cells, LAMP-1 externalization, flow cytometry; stimulated with PMA plus thapsigargin | inhibition, % at 10 µM | actives 11% (n = 1,500); in the data active = inhibition above about 60%
Of the large screens only hits and unclear results are named; the others gave an inactive call (follow-up assays come after a bar, where shown). A selection: hits, their analogues and other compounds. The true share with any hit is near 1.8%.

Cc1ccc(-c2nc3cccnc3s2)cc1NC(=O)C1c2ccccc2Oc2ccccc21	none
CCN(C)C1CN(Cc2cn(CCCOC)nn2)S(=O)(=O)C1 (stereo unspecified)	none
Cc1ccc(N2C(=O)CC(Sc3nccc(C)n3)C2=O)cc1 (stereo unspecified)	none
CC1(NC(=O)/C=C/c2nc3ccccc3s2)CCS(=O)(=O)C1 (stereo unspecified)	none
CCOc1ccc(N2C(=O)CC(Sc3n[nH]c(-c4ccccc4)n3)C2=O)cc1 (stereo unspecified)	none
CN(C)S(=O)(=O)c1ccc(S(=O)(=O)NCc2cccs2)cc1	none
O=C(CN1C(=O)COc2ccccc21)NCCCN1CCOCC1	none (no result: Myeloid diff MLP)
O=C(CN1C(=O)/C(=C\c2cccc(Br)c2)Oc2ccccc21)NCCCN1CCOCC1	Exocytosis inh 64.0 | Exocytosis CP01 95.5
COc1ccc(F)cc1-c1cc(C(=O)NCc2ccc(C(F)(F)F)cc2)[nH]n1	Exocytosis inh 73 | Exocytosis CP01 inactive
CS(=O)(=O)N1N=C(c2ccc(Br)cc2)CC1c1cccs1 (stereo unspecified)	none
O=c1c2ccccc2sn1-c1ccc(Cl)cc1	Exocytosis inh 79.2 | Exocytosis CP01 103.8
Cc1nc(C)c(C(=O)OCC(=O)Nc2ccccc2)s1	none
COc1ccc(N2C(=O)CC(Sc3n[nH]c(-c4ccccc4)n3)C2=O)cc1 (stereo unspecified)	Exocytosis inh 87.6 | Exocytosis CP01 84.7
COc1cccc(NC(=O)C(c2ccccc2)N2CCN(CC(=O)N3CCOCC3)CC2)c1 (stereo unspecified)	none
O=C(NC1CC1)c1cccc(Nc2ccc(-c3ccc4c(c3)OCCO4)nn2)c1	Exocytosis inh 71 | Exocytosis CP01 inactive
COc1ccc(-c2[nH]c(-c3ccc4c(c3)OCO4)nc2-c2ccccc2)cc1	none
CN(Cc1ccccc1OCCO)CC1CCCN(CCc2ccc(Cl)cc2)C1 (stereo unspecified)	Exocytosis inh 57.9 | Exocytosis CP01 inactive
CC(CCCN(C)C)C(Cc1ccccc1)c1ccccc1 (stereo unspecified)	none
Cc1occc1C(=O)NCc1nc(-c2ccc(Cl)cc2)no1	none
COc1ccc(S(=O)(=O)N(C(=O)c2ccco2)c2cc3sc(=O)oc3c3ccccc23)cc1	Exocytosis inh 82.8 | Exocytosis CP01 inactive
Cc1[nH]n(-c2ccccc2)c(=O)c1CCOC(=O)c1cccc(C(F)(F)F)c1	none
COc1cc(F)c(C2=CC(=O)C[C@H](c3ccc4c(c3)OCO4)C2)cc1F	none
CCOC(=O)[C@]12CCCC=C1N(Cc1ccccc1)C(=O)[C@H](CC(=O)NCCc1ccccc1OC)C2	none (no result: ABCB6 inh MLPCN)
Cc1cc(Oc2cccc3c2S(=O)(=O)N(C2CCCC2)CC(COCc2ccccc2)O3)cc(C)c1C (stereo unspecified)	none
COC(=O)Cc1c(O)ccn(CCc2ccc(OC)c(OC)c2)c1=O	none
CCc1cccc(C)c1NC(=O)c1cccc(N(C)C)c1	Exocytosis inh 70 | Exocytosis CP01 inactive
C=CCn1c(SCC(=O)Nc2cccc(S(N)(=O)=O)c2)nc2sc(C)c(C)c2c1=O	none
CCCCCCCCN1C(=O)[C@H](CC(=O)NCc2cccc(C(F)(F)F)c2)C[C@@]2(C(=O)OCC)CCCC=C12	none
COc1ccc(N(CC(=O)NCCSCc2cccc(Cl)c2)S(C)(=O)=O)cc1Cl	Exocytosis inh 59.8 | Exocytosis CP01 inactive
O=C(/C=C/c1ccncc1)c1ccc2c(c1)OCCO2	none (no result: Myeloid diff MLP)
CCn1c(SCc2nc3sc(C(=O)O)c(C)c3c(=O)[nH]2)nnc1-c1ccc(Cl)cc1	none (no result: Myeloid diff MLP)
CC(C)(C(=O)N1CCC1(C)C(=O)NS(=O)(=O)c1cccc(F)c1)c1ccccc1 (stereo unspecified)	none
CCOc1ccc2c(c1)nc(SCC(=O)c1ccc(Br)s1)n2C	Exocytosis inh 103 | Exocytosis CP01 inactive
COc1ccc(CCn2c(C)c(C(C)=O)c3cc(OC(=O)c4ccco4)ccc32)cc1OC	none
CN1[C@@H]2CCC[C@H]1CC(NC(=O)c1nn(C)c3ccccc13)C2 (stereo partly specified)	none
Cc1cc2nc(-c3ccco3)c(Cc3ccccc3C(F)(F)F)n2c(C)c1Br	Exocytosis inh 85 | Exocytosis CP01 inactive
COc1cccc(-c2nc(-c3cccc(C)c3)nc3cc(Cl)ccc23)c1	none
CC1CCCCN1CCCNc1ccc(C(CC(N)=O)NC(=O)Cc2cccc3ccccc23)cc1[N+](=O)[O-] (stereo unspecified)	none
CN1CCc2cccc3c2[C@H]1Cc1ccc(O)c(O)c1-3	Exocytosis inh 84 | Exocytosis CP01 inactive
COc1ccccc1Nc1c2ccccc2nc2ccccc12	Myeloid diff MLP inconclusive, Exocytosis inh 81.7 | Exocytosis CP01 inactive
Cn1c(C(=O)NCCCN2CCN(c3ccc(F)cc3)CC2)cc2c(=O)n(C)c3ccccc3c21	Myeloid diff MLP inconclusive
O=C(NC(=S)N1CCCCC1CO)c1cc(Br)ccc1Cl (stereo unspecified)	none
O=c1cc(CSc2nnnn2-c2ccccc2)nc2sccn12	none
Cc1ccc(C(=O)c2coc3c2C(=O)C(=O)c2ccccc2-3)cc1	none
CCOC(=O)c1c(C)[nH]c(C(=O)COC(=O)c2ccc([N+](=O)[O-])o2)c1C	none
C=CCC[C@@H](CCCCC)OC(=O)/C=C/[C@H](O)[C@@H](O)C[C@@H](O)CC=C	none
CN(C(=O)c1cccc(NC(=O)Cc2ccc(NC(=O)C3CCN(C(=O)C4CCC4)CC3)cc2)c1)C1CCCCC1	Exocytosis inh 58.4 | Exocytosis CP01 inactive
CNC(=O)c1nc(C)c(C2(C)CC(c3cccc([N+](=O)[O-])c3)=NO2)s1 (stereo unspecified)	none
CCOc1ccc2c(c1)C(C)=CC(C)(C)N2S(=O)(=O)c1ccc(NC(C)=O)cc1	Exocytosis inh 69.0 (no result: Myeloid diff MLP) | Exocytosis CP01 inactive
CN(c1ccccc1)S(=O)(=O)c1cccc(C(=O)NCCc2c[nH]c3ccccc23)c1	Exocytosis inh 66 | Exocytosis CP01 86
CCOc1ccccc1CNC(=O)C1CCCN(c2nnc(C)c3c(C)n(-c4ccccc4)nc23)C1 (stereo unspecified)	Exocytosis inh 72 | Exocytosis CP01 inactive
COc1ccc(-c2noc(CNC(=O)c3ccc4c(c3)OCO4)n2)cc1	none
O=C1C2C3C=CC(CC3)C2C(=O)N1c1ccccc1[N+](=O)[O-] (stereo unspecified)	none
COc1ccc(S(=O)(=O)Nc2ccc(O)c3ccccc23)cc1	Exocytosis inh 86.6 | Exocytosis CP01 inactive
O=C(COC(=O)[C@H](Cc1c[nH]c2ccccc12)NC(=O)c1ccc(Cl)cc1)Nc1ccc2c(c1)OCO2	Exocytosis inh 68.9 | Exocytosis CP01 77.6
CN1CCN(CCCNC(=O)c2ccc(/C=C3\Sc4ccccc4N(Cc4ccccc4F)C3=O)cc2)CC1	Exocytosis inh 65.7 | Exocytosis CP01 inactive
CCOC(=O)N1CCC(NC(=O)c2cc(C(=O)Nc3ccc(S(=O)(=O)N4CCOCC4)cc3)ccc2CO)CC1	none
COc1ccc(N/C=C/C(=O)c2cc(OC)c(OC)c(OC)c2)cc1	Myeloid diff MLP inconclusive, Exocytosis inh 57 | Exocytosis CP01 inactive
Oc1c(I)cc(I)c2cccnc12	Myeloid diff MLP inconclusive, Exocytosis inh 74 | Exocytosis CP01 inactive
COc1cccc(OC)c1OCCN1CCN(C(c2ccccc2)c2ccccc2)CC1	Exocytosis inh 62 | Exocytosis CP01 inactive
COc1ccccc1C(C)NC(=O)CCNC(=O)c1ccc(Cl)cc1 (stereo unspecified)	none
COc1ccccc1OCC(=O)NCC1CCCN(Cc2cnn(C(C)C)c2)C1 (stereo unspecified)	none
c1ccc(Cn2nnc(CNc3ccccc3)c2-c2c(CNc3ccccc3)nnn2Cc2ccccc2)cc1	none
CC(=O)N1N=C(c2ccc3ccccc3c2)OC1(C)C	none
COc1ccc(CCN(C)c2ncnc3sccc23)cc1OC	none
